# Measurements from PubChem BioAssay.
# Values without a mark were called inactive. For some of these results: Results with a measured potency or affinity are listed apart. The source made the active and inactive calls. Unless noted, no rule for the calls is given here.
# Tests used:
# [1] = antimalarial activity against Dd2 strain (AID 2302;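 active = growth inhibition above 50% at the single 2 µM test dose, taken to imply half-maximal potency below 2 µM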;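 also: 0% = DMSO untreated growth and 100% = chloroquine plus artemisinin killed control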); details: P. falciparum Dd2 in RBCs, LDH growth readout, 72 h; at 2 µM; hits give high values
# [2] = human hepatoma cell viability loss – ATP luminescence, cytotoxicity control for P. falciparum antimalarial project, primary screen (AID 2303;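 active = inhibition above 50%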;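 also: 0% = DMSO wells and 100% = digitonin-killed cells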); details: HepG2 viability, 24-48 h, at 10 µM, hits give high values
# [3] = molecular target: L-lactate dehydrogenase (Plasmodium falciparum (isolate CDC / Honduras)) (UniProt Q27743); assay: PfLDH activity inhibition – cell lysate, 3D7 strain, counter-screen for P. falciparum growth inhibition project (AID 2304);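 also: 0% = vehicle and 100% = reference inhibitor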; details: P. falciparum 3D7 crude extract, LDH APAD/NBT absorbance; at 2 µM; hits give high values
# L-lactate dehydrogenase (Plasmodium falciparum (isolate CDC / Honduras)), sequence (Q27743 whole entry, looked up): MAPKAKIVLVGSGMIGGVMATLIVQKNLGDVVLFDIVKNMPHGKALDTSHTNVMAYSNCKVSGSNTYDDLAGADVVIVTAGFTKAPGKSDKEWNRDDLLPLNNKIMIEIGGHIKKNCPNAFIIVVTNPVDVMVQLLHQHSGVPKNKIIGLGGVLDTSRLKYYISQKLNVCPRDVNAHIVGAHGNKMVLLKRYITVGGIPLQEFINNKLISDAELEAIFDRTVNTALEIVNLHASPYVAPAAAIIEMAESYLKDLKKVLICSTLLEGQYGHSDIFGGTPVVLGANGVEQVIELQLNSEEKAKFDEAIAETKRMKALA
# [4] = inhibition of 3D7 malaria parasite growth – strain 3D7 (AID 2306);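 also: 0% = DMSO wells and 100% = chloroquine plus artemisinin control wells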; details: P. falciparum 3D7 erythrocytic growth, LDH absorbance, 72 h; at 2 µM; hits give high values
# [5] = molecular target: Calcium-dependent protein kinase 1 (Plasmodium falciparum (isolate 3D7)) (UniProt P62344); assay: PfCDPK1 kinase inhibitors, biochemical, TCAMS library (AID 1159585; cut-off not given, nearly all actives have IC50 up to about 0.98 µM;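 also: inhibitors leave more ATP so luminescence rises with inhibition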); details: recombinant PfCDPK1, Kinase-Glo ATP depletion luminescence
# Calcium-dependent protein kinase 1 (Plasmodium falciparum (isolate 3D7)), sequence (P62344 whole entry, looked up): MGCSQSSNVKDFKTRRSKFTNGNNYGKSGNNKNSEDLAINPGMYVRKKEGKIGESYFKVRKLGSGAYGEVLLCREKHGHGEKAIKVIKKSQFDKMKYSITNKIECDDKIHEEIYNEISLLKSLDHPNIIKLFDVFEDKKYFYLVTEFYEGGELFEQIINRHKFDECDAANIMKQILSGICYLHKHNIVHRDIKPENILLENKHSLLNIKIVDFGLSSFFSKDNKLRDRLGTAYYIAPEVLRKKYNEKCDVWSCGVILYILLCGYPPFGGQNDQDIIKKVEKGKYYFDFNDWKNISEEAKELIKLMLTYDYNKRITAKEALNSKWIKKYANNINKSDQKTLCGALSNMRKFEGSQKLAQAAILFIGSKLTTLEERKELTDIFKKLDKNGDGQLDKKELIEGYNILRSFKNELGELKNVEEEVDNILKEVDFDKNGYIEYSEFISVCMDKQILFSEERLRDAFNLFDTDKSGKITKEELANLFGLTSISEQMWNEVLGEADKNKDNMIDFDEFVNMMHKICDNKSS
# [6] = molecular target: Plasmodium falciparum protein kinase 6 (PK6, PF3D7_1337100) (UniProt Q8IDW1); assay: PfPK6 kinase inhibitors, biochemical, TCAMS library (AID 1159586); details: recombinant PfPK6, Kinase-Glo ATP depletion luminescence
# Plasmodium falciparum protein kinase 6 (PK6, PF3D7_1337100), sequence (Q8IDW1 1-305): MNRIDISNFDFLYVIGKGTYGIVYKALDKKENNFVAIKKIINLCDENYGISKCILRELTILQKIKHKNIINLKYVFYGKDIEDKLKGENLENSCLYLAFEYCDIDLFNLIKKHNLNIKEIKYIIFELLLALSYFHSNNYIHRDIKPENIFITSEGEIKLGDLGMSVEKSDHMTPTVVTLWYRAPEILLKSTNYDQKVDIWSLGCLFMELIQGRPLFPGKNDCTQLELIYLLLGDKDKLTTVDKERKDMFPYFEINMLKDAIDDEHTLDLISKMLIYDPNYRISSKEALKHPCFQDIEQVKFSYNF
# [7] = molecular target: Protein kinase 7 (PK7), Plasmodium falciparum 3D7 (PF3D7_0213400) (UniProt Q7YTF7); assay: inhibition of Plasmodium PK7 catalytic activity – biochemical, TCAMS antimalarial set, Kinase-Glo luminescence (AID 1159587); details: recombinant PfPK7, Kinase-Glo ATP depletion luminescence
# Protein kinase 7 (PK7), Plasmodium falciparum 3D7 (PF3D7_0213400), sequence (Q7YTF7 1-343): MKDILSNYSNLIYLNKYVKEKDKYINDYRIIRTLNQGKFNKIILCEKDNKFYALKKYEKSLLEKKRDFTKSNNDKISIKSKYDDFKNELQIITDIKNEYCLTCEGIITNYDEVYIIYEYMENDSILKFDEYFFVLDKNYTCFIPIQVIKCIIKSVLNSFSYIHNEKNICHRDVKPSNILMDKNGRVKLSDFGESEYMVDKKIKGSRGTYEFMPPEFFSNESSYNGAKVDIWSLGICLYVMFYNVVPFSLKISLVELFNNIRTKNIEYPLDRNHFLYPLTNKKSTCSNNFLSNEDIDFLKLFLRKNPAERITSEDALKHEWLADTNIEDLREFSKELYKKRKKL
# [8] = molecular target: Calcium-dependent protein kinase 4 (Plasmodium falciparum (isolate 3D7)) (UniProt Q8IBS5); assay: PfCDPK4 kinase inhibitors, biochemical, TCAMS library (AID 1159588; cut-off not given, nearly all actives have IC50 up to about 0.91 µM); details: recombinant PfCDPK4, Kinase-Glo ATP depletion luminescence
# Calcium-dependent protein kinase 4 (Plasmodium falciparum (isolate 3D7)), sequence (Q8IBS5 whole entry, looked up): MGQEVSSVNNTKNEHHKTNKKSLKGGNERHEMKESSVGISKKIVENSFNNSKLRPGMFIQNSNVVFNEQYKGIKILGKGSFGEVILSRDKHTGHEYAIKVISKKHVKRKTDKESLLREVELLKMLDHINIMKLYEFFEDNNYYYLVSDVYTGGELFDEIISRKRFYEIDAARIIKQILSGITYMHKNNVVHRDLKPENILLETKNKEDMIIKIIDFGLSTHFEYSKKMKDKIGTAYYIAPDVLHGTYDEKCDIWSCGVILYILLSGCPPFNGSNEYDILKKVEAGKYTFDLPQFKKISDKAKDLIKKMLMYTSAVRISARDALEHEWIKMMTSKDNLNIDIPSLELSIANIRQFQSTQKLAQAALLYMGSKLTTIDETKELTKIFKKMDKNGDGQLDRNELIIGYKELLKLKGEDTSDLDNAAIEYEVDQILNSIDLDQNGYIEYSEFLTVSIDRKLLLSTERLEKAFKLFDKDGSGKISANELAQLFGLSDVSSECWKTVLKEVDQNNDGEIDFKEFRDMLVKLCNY
Compound,growth inhibition [1],inhibition [2],inhibition [3],growth inhibition [4],outcome [5],outcome [6],outcome [7],outcome [8]
N#Cc1ccccc1S(=O)(=O)N1CCCC(CNC(=O)[C@H](CC2CCCCC2)NC(=O)c2cc3ccccc3s2)C1 (stereo not given in full),92% (active),9%,-2%,97% (active),inactive,inactive,inactive,inactive
Cc1ccc2nc(-c3ccc(C=CC(=O)NCc4ccc(Cl)c(Cl)c4)cc3)[nH]c2c1,18%,5%,-5%,96% (active),inactive,inactive,inactive,inactive
CSc1sc(NC(=O)Nc2cccc(C(F)(F)F)c2)cc1C#N,46%,27%,-1%,99% (active),inactive,inactive,inactive,inactive
O=c1cc(NCCCNCc2sc(Br)c(Br)c2Br)[nH]c2ccccc12,38%,0%,5%,90% (active),inactive,inactive,inactive,inactive
COc1ccc2ncc(Cl)c([C@@H](O)CN3CCC(NCc4cc5c(cn4)OCCO5)CC3)c2c1,100% (active),8%,3%,101% (active),inactive,inactive,inactive,inactive
Cc1ccc(C2(CN3CCC(NC(=O)c4[nH]ncc4Cl)CC3)CCCCC2)cc1,96% (active),-11%,-3%,97% (active),inactive,inactive,inactive,inactive
CCCCCCCN1CC[C@@H](CCCc2ccnc3ccc(OC)cc23)[C@@H](CCN)C1,11%,50% (active),-5%,102% (active),inactive,inactive,inactive,inactive
O=C(NC1CC1)c1ccc(Cn2c(SCc3cccc([N+](=O)[O-])c3)nc3ccccc3c2=O)cc1,65% (active),12%,1%,91% (active),inactive,inactive,inactive,inactive
COC(=O)c1ccc(OCC(O)CO)cc1O (stereo not given),23%,4%,5%,101% (active),inactive,inactive,inactive,inactive
Oc1c(CN2CCC(Cc3ccccc3)CC2)cc(Cl)c2cccnc12,94% (active),49%,4%,96% (active),inactive,inactive,inactive,inactive
Cc1ccccc1C1CCN(C2CCC(NC(=O)/C=C/c3cc(F)ccc3C(F)(F)F)CC2)CC1 (stereo not given),25%,90% (active),2%,98% (active),inactive,inactive,inactive,inactive
COc1ccc(Cl)cc1N1CCN(CCCNC(=O)c2ccc(-c3nc4cc(Cl)c(F)cc4[nH]3)c(F)c2)CC1,91% (active),21%,5%,101% (active),inactive,inactive,inactive,inactive
CS(=O)(=O)c1ccc(Nc2ncc(-c3ccc(S(C)(=O)=O)cc3)c(OCC(F)(F)F)n2)cc1,98% (active),-7%,-3%,97% (active),inactive,inactive,inactive,inactive
Cc1cc(NN=Cc2ccc(Cl)cc2)c2cc(F)ccc2n1,98% (active),6%,2%,101% (active),inactive,inactive,inactive,inactive
C=CCOc1ccc(CNC2CCN(Cc3ccccc3)CC2)cc1Br,8%,9%,-2%,92% (active),inactive,inactive,inactive,inactive
Cc1cccnc1CNc1nccc2c(C)c(C)[nH]c12,28%,27%,0%,100% (active),inactive,inactive,inactive,inactive
C/C(=C\C(=O)NC1CC1)c1ccccc1OCc1ccccc1,1%,3%,-1%,90% (active),inactive,inactive,inactive,inactive
CC(C)(C)c1ccccc1OCCCON1C(N)=NC(N)=NC1(C)C,98% (active),63% (active),5%,95% (active),inactive,inactive,inactive,inactive
O=C(CCC1CCCCC1)NCCNc1cccc2ccccc12,57% (active),7%,-1%,90% (active),inactive,inactive,inactive,inactive
COc1cc(C)nc2ccc(NC(=O)COCC(=O)Nc3ccc4nc(C)cc(OC)c4c3)cc12,41%,67% (active),7%,100% (active),inactive,inactive,inactive,inactive
